Compounds with a hit are over-represented: about 3.6% of the library has one in this group of screens.
Myeloid diff 2: induction of myeloid progenitor differentiation, primary screen, cell-based, flow cytometry, MLPCN library. calls only at 10 µM. hit rate 1% among 360,000. ER-HoxA9 myeloid progenitors, lysozyme-GFP differentiation. AID 624256, 2012;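 active = normalized GFP-positive differentiation at or above the plate's own cutoff, the solvent-only control mean plus 3 SD; inconclusive = no clear call, values can overlap the other calls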;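 also: cells exposed to compound for four days before flow analysis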
NadD block: inhibitors of S. aureus NadD, primary screen, biochemical, colorimetric, uHTS | Nicotinate-nucleotide adenylyltransferase NadD (Staphylococcus aureus N315) | purified NadD enzyme, colorimetric absorbance read-out | inhibition, % at 20 µM | hit rate 0.78% among 360,000; in the data active = inhibition above about 26%
FAS TE block: FAS thioesterase domain inhibitors, primary screen, biochemical, fluorescence intensity, uHTS; recombinant FAS-TE, OMFH fluorogenic substrate, fluorescence endpoint; inhibition, % at 15 µM; hit rate 0.67% among 360,000;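 active = compounds whose normalised, plate-corrected inhibition of enzyme fluorescence in the single-dose primary screen is 50% or more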
NRP1-CendR mod: modulators of CendR peptide binding to NRP-1, primary screen, biochemical, fluorescence polarization, uHTS; Neuropilin-1 (Homo sapiens), O14786; FAM-RPARPAR peptide binding to NRP-1; inhibition, % at 25 µM; hit rate 0.85% among 360,000; AID 602438, 2012;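 active = inhibition or corrected inhibition above about 18%, plus a signal ratio from 0.5 to 1.5, limit read from the data, passing the limit was not always enough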
CRFBP-R2 block: antagonists of CRF-BP/CRF-R2 complex, primary screen, cell-based, HEK293, calcium dye fluorescence, uHTS; CRF-induced calcium fluorescence; inhibition, % at 11.8 µM; hit rate 0.59% among 350,000;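 active = inhibition of the ligand-induced calcium signal above about 50% at the single tested concentration, limit read from the data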
A number is an active result; i = inactive; ? = inconclusive; nt = no result given; + = active, no number; ! = a repeat was not active.

SMILES | Myeloid diff 2 | NadD block | FAS TE block | NRP1-CendR mod | CRFBP-R2 block
Cn1c(=O)n(C)c2cc([N+](=O)[O-])c(N3CCN(S(=O)(=O)c4ccc5ccccc5c4)CC3)cc21 | i | i | 66 | i | i
O=C(O)c1ccc(N/N=C/c2ccc(C(F)(F)F)cc2)cc1 | i | i | i | i | i
Cc1ccnc(NC(=O)COc2ccc3oc4c(c3c2)CCCC4)c1 | nt | i | i | 44 | i
COc1ccc(OC)c(NC(=O)c2ccccc2NS(=O)(=O)c2cccc3cccnc23)c1 | nt | i | i | i | 74
COc1ccccc1C(=O)OCC(=O)NC1CCCC1 | + | i | i | i | i
Cn1cnc(S(=O)(=O)N2CCCCC2c2cc(C(=O)Nc3cccc(C#N)c3)no2)c1 (stereo not drawn) | i | i | i | i | nt
COc1cc(C(=O)NCCNc2nc3ccc(C)cc3cc2C#N)cc(OC)c1OC | i | i | i | i | i
CC(/C=N/Nc1ccc2nncn2n1)=C\c1ccccc1 | i | i | i | i | i
COc1ccc(NC(=O)CN(C)C(=O)CCNC(=O)c2ccccc2OC)cc1 | i | i | i | i | i
C=CCN(CC(=O)NCc1ccccc1)C(=O)c1csnn1 | ? | i | i | i | 87
COc1ccc2c(c1)[C@H]1[C@H](CO2)[C@H](c2ccccc2)[C@]2(C)C(=O)N(Cc3ccc(C)cc3)CC(=O)N12 | i | i | 63.3 | i | i
C[C@@H]1CN([C@@H](C)CO)C(=O)CCCn2nncc2CO[C@@H]1CN(C)C(=O)Nc1ccc(C(C)(C)C)cc1 | i | i | i | i | i
COc1ccc(C2=C/C(=C\c3ccc(OC(C)=O)cc3)C(=O)O2)cc1 | i | i | i | 108 | i
CC(=O)Nc1ccc(CC(=O)O)cc1 | i | i | i | i | i
C#Cc1cccc(C(=O)N2CCCC(Nc3cccc(F)c3)C2)c1 (stereo not drawn) | i | i | i | i | i
Cc1ccccc1C1(O)c2ccccc2-c2ccccc21 | i | i | i | i | i
Cc1ccc(S(=O)(=O)N2C[C@H]3C(=O)C[C@@H](c4ccccc4)N(S(=O)(=O)c4ccc(C)cc4)[C@H]3C[C@H]2c2cccc(Cl)c2)cc1 | + | i | i | i | i
O=C(Nc1cccc2ccccc12)N1CC=CCC1 | i | i | i | i | 88
Cc1ccc2c(c1)C(=O)C(=O)N2Cc1ccc(Cl)cc1 | ? | i | i | i | i
Oc1ccc(/C=N/Nc2ccnc3cc(Cl)ccc23)c(O)c1O | i | 59 | i | i | i
COc1ccc2[nH]c(C)c(CCN(Cc3cccs3)C(=S)Nc3ccccc3)c2c1 | i | i | i | i | i
O=C(CCn1cncn1)N1CCCC(N2CCN(c3cccc(C(F)(F)F)c3)CC2)C1 (stereo not drawn) | i | i | i | i | i
CCN(CCCNC(=O)CNC(=O)c1nn(-c2ccc(OC)cc2OC)c(=O)c2ccccc12)c1cccc(C)c1 | i | i | i | 25 | i
C=C1CCN([C@@H](Cc2ccccc2)C(=O)Nc2ccc(OC)cc2)S(=O)(=O)c2ccccc21 | i | i | i | 27 | i
COCCOCC(=O)Nc1ccc(S(=O)(=O)Nc2cc(C)nc(C)n2)cc1 | + | i | i | i | i
SMILES | Myeloid diff 2 | NadD block | FAS TE block | NRP1-CendR mod | CRFBP-R2 block
COc1ccc(C2NC(=S)NC3=C2CCCC3=C2SCCS2)cc1 (stereo not drawn) | nt | 61.2 | i | i | i
CCOC(=O)Cc1csc(NC(=S)NC(=O)c2ccc([N+](=O)[O-])cc2)n1 | i | i | i | i | 57
Cc1ccc(C(=O)Nc2cccc(C(F)(F)F)c2)cc1Nc1cncnc1 | +! | i | i | i | i
COc1ccccc1-c1cnc(C(O)c2cc(C)ccc2C)[nH]1 (stereo not drawn) | i | i | i | i | nt
CCO[C@@H]1c2c(ccc3ccc(=O)oc23)OC(C)(C)[C@H]1O | i | i | i | i | i
CCCCN(C)CCNC(=O)c1cc2c(-c3ccccc3F)nn(C)c2s1 | + | i | i | i | i
O=C(CSc1nnc(Cn2c(=O)sc3ccccc32)n1CCc1ccccc1)N1CCCC1 | i | i | i | i | i
CCOc1cc(NC(=S)NCCCN2CCOCC2)c(OCC)cc1NC(=O)c1cccs1 | i | i | i | 24 | i
NC(=NCc1ccccc1)NN=Cc1ccnc2ccccc12 | i | i | i | i | nt
CN(C(=O)c1ccnn1C)C1CCCN(Cc2ccccc2F)C1 (stereo not drawn) | i | i | i | i | i
COC(=O)C(C)Sc1nnc(-c2ccncc2)o1 (stereo not drawn) | i | i | i | i | i
COc1ccc(C2CC=C(C(C)=O)CN2S(=O)(=O)c2ccc(C)cc2)cc1 (stereo not drawn) | i | i | i | i | nt
Cc1ccc(NC(=O)C(CC(C)C)NC(N)=O)cc1 (stereo not drawn) | i | i | i | i | i
CCOC(=O)c1[nH]c2ccccc2c1NC(=O)Nc1ccc(OC)cc1 | i | i | i | i | 85
COC(=O)c1sccc1S(=O)(=O)Nc1ccc(C(O)(C(F)(F)F)C(F)(F)F)cc1 | i | i | i | i | nt
CC1=C(C(=O)N(C(C)C)C(C)C)CC(CC(=O)NCc2cccs2)C(=O)N1CCCN1CCCC1=O (stereo not drawn) | i | i | i | i | nt
COc1cc2[nH]c(=S)nc(NCc3ccccn3)c2cc1OC | + | i | i | i | i
COc1ccc(C(CC(=O)O)c2ccc3c(c2)OCO3)cc1 (stereo not drawn) | nt | i | i | i | 94
CN(C)CCN(C(=O)c1ccc2c(c1)OCCO2)c1nc2cc3c(cc2s1)OCO3 | i | i | i | 24.6 | i
CCCn1c(SCC(=O)NCCc2ccccc2)nnc1-c1ccccn1 | i | i | i | i | i
CC1=C(C(=O)NC2CCCc3c2cnn3-c2cccc(C)c2C)OCCO1 (stereo not drawn) | i | i | i | i | i
COC(=O)CC(NC(=O)c1ccc(C)cc1)c1ccc2c(c1)OCO2 (stereo not drawn) | i | i | i | i | 107
O=C1CC2(CCN(C(=O)COc3ccc(Cl)cc3)CC2)Oc2ccccc21 | i | i | i | i | i
O=C(Nc1ccc2nc(-c3cccs3)[nH]c2c1)c1ccco1 | + | i | i | i | i
CCOC(=O)N1CCC(=NNC(=O)COc2ccc(OC)cc2)CC1 | i | i | i | i | i
CN(C)C(CNC(=O)c1ccc(NC(=O)CC#N)cc1)c1ccccc1 (stereo not drawn) | nt | i | i | i | i
Nc1cc[n+](CC(=O)c2ccc3c(c2)OCCO3)cc1 | + | i | i | i | i
CC1(C(=O)NS(=O)(=O)c2ccc(C#N)cc2)CCN1C(=O)CCc1ccc(Cl)cc1Cl (stereo not drawn) | i | i | i | i | nt
O=C(NCCNC(=O)Nc1ccc(Cl)cc1)Nc1ccc(Cl)cc1 | + | i | i | i | i
COc1ccc(S(=O)(=O)NCC(=O)NCc2cc(=O)n(C)c(=O)n2C)cc1C | + | i | i | i | i
